# Hits are enriched below; roughly 32% of the tested compounds scored in any of these assays.
# CYP2C9 activ – human CYP2C9 activators, primary screen, biochemical, luminescence | recombinant CYP2C9, luciferin-H conversion; hits give high values; factor 1 = untreated enzyme, 0 = blocked | AID 1024, 2008 | hit rate 1.4% among 96,000 | activation factor at 5 µM | Cytochrome P450 2C9 (Homo sapiens), P11712;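 active = activation factor of 2 or more for CYP2C9 at a 5 µM dose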;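 note: 0 = sulfaphenazole-blocked wells and 1 = vehicle-only wells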
# CYP2C19 inh – blockers of cytochrome P450 2C19 activity – biochemical, luminescence, ADME assay, primary screen. P33261. CYP2C19 Supersomes, luciferin-H EGE luminescence, 30 min. inhibition, % at 5 µM. hit rate 21% among 96,000;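 active = CYP2C19 inhibition above a set limit at 5 µM in the primary screen, cut at about 50% in these data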;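 note: plate controls were negative control wells for no effect and 2.5 mM tranylcypromine positive control for full effect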
# Target sequence (P33261 whole entry, looked up): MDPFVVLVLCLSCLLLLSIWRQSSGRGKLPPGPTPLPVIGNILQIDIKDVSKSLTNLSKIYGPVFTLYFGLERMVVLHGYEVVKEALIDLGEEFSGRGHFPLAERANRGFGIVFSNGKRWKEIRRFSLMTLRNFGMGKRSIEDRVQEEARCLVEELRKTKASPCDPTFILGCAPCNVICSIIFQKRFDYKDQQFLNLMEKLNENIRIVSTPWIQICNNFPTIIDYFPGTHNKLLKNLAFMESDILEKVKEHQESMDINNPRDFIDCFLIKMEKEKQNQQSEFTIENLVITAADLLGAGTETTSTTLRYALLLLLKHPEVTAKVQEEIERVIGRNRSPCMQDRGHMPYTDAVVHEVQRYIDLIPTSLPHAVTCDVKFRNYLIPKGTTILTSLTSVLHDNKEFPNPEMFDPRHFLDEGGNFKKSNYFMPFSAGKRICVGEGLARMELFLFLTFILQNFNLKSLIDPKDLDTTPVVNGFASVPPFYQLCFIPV
# PostGolgi yeast – phenotypic screen on post-Golgi transport, primary screen; post-Golgi transport phenotypic cell assay; inhibition, % at 10 µM; hit rate 0.9% among 98,000; AID 739, 2007;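 note: yeast cells grown in 1536-well plates; yeast grown about 18 h at 30C before absorbance read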
# PostGolgi ctrl – growth inhibition of yeast control strain, primary screen, counter-screen for post-Golgi transport modulator project; inhibition, % at 10 µM; efflux-deficient yeast background strain, growth absorbance A615, 16 h; hit rate 5% among 98,000
# CYP2C9 inh – blockers of cytochrome P450 2C9 activity – biochemical, luminescence, ADME assay, primary screen | P11712 | CYP2C9 Supersomes, luciferin-H conversion | inhibition, % at 5 µM | hit rate 20% among 96,000;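 active = blocking of liver enzyme CYP2C9 beyond about 50% at 5 µM, limit read from the data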
# CYP2C19 act – human CYP2C19 activators, primary screen, biochemical, luminescence; recombinant CYP2C19, luciferin-H EGE luminescence; hits give high values; 0 = fully inhibited enzyme, 1 = untreated enzyme; activation factor at 5 µM; 96,000 tested, under 10 active; AID 1025, 2008;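 active = activation factor of at least 2 at 5 µM in the primary screen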;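 note: 0 = wells with 2.5 mM tranylcypromine and 1 = vehicle-only wells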
# Numbers without * were called inactive; x = no result shown. Cut-off read from the data, not from the text of the source, unless noted: active = inhibition above about 30%; inactive = the rest.
SMILES,CYP2C9 activ,CYP2C19 inh,PostGolgi yeast,PostGolgi ctrl,CYP2C9 inh,CYP2C19 act
O=C1NC2(CCCCC2)Oc2ccccc21,1,24,-4,0,-4,0.8
O=c1c(N2CCOCC2)nsnc1N1CCOCC1,1.1,9,1,8,-14,0.9
Cc1ccc(S(=O)(=O)N2CCC(C(=O)O)CC2)cc1C(=O)O,1.1,-19,11,3,-13,1.2
COc1ccc(OC)c(NC(=O)C(=O)/C=C(\O)c2cc(OC)ccc2OC)c1,1,8,11,30*,-4,0.9
CC(=O)Nc1ccccc1Nc1cc(C#N)c(C#N)cc1[N+](=O)[O-],1,13,x,x,3,0.9
COc1ccc(Cn2cc3c(-c4ccc(F)cc4)nnc-3c3cc(OC)c(OC)cc32)cc1,0.6,4,13,6,42,1
Cc1cc(C)nc(NC(=O)/C=C/c2ccc(Cl)cc2Cl)c1,1.4,5,12,57*,-36,0.9
O=C(NC1=NCCS1)C1Cc2ccccc2CN1C(=O)c1ccccc1 (configuration not stated),0.6,79*,-1,9,42,0.2
Cc1cc(C)cc(Oc2ccccc2/C=N\O)c1,2.6*,25,25,13,-159,0.7
CCCCCCCCNC(=O)C(CCC(=O)OCc1ccccc1)NC(C)=O (configuration not stated),0.9,75*,-7,1,7,0.3
COCc1cc(Sc2c(Cl)cccc2Cl)nc(-c2ccccc2)n1,0.8,0,-5,14,18,1
CCCC(=O)N1CCCC(c2nc(-c3cccs3)no2)C1 (configuration not stated),0.8,6,4,2,18,0.9
O=C(Nc1nccs1)c1cn(-c2ccccc2)nc1-c1ccccc1,0.4,21,14,23,62*,0.8
CCn1c(CNC(=O)COc2ccc(C(C)C)cc2)nnc1SCC(=O)Nc1ccccc1C(C)C,0.7,24,2,43*,30,0.8
O=C(NCC(c1cccnc1)N1CCN(c2ccc(F)cc2)CC1)c1ccc2c(c1)OCO2 (configuration not stated),0.2,64*,4,-2,80*,0.4
Cc1ccc(-c2nnn(CC(=O)N3CCCc4ccccc43)n2)cc1,0.6,12,-12,9,39,0.9
C=CCc1c(C)nc(SCc2nc3ccccc3c(=O)[nH]2)[nH]c1=O,0.3,16,-3,5,67*,0.8
COc1ccc(C(=O)CSc2nnc(-c3cc4ccccc4cc3O)n2Cc2ccco2)cc1,0.2,44,-14,56*,80*,0.6
CC1CCCC(NC(=O)CCCn2c(=O)[nH]c3cc(Cl)ccc3c2=O)C1C (configuration not stated),0.6,20,13,3,44,0.8
O=C(NCc1ccco1)c1ccccc1Nc1ccc(F)cc1,0.3,89*,-5,32*,67*,0.1
CCCCNC(=O)CN(CCc1ccccc1)S(C)(=O)=O,0.7,72*,-6,3,25,0.3
C/C(O)=C(/N=O)C(=O)Nc1ccccc1,0.9,8,-2,-1,11,0.9
Cc1ccc(NC(=O)CSC2=C(C#N)C(c3ccco3)CC(=O)N2)cc1 (configuration not stated),0.5,81*,0,2,50,0.2
CSc1nc(N2CCOCC2)c2c(c1C#N)CCCCC2,0.2,47,-8,23,79*,0.5
Cc1ccc(-c2nnc(SCC(=O)N3CC(C)CC(C)C3)o2)cc1C (configuration not stated),x,x,2,15,x,x
SMILES,CYP2C9 activ,CYP2C19 inh,PostGolgi yeast,PostGolgi ctrl,CYP2C9 inh,CYP2C19 act
O=C(Cn1ccc2ccccc2c1=O)N1CCN(Cc2ccc3c(c2)OCO3)CC1,0.9,18,-2,20,12,0.8
Cn1c(=O)n(CCN2CCOCC2)c(=O)c2c1nc1n2CCCN1c1ccccc1,0.8,11,x,x,24,0.9
COc1ccc(CCNC(=O)C2CC(c3c(Cl)cccc3Cl)=NO2)cc1 (configuration not stated),0.7,48,3,9,33,0.5
Cc1cccc(CSc2nnc(-c3ccccn3)n2N)c1,1.4,60*,17,12,-42,0.4
CC1CCCCN1C(=O)CSc1nnc(-c2ccco2)n1CC1CCCO1 (configuration not stated),0.9,83*,-1,6,11,0.2
CCOC(=O)c1c(C)[nH]c(C(=O)OCC(=O)NC(C)C)c1C,0.6,4,-6,7,45,1
Cc1ccc(C)c(C(=O)Cn2ncc(Cl)c(Cl)c2=O)c1,2.1*,17,18,18,-106,0.8
CCc1cc(-c2n[nH]c(C)c2Oc2ccc(C(C)C)cc2)c(O)cc1O,0.2,67*,-6,87*,83*,0.3
Cn1c(=O)n(CCOc2ccc(Cl)cc2Cl)c2ccccc21,0.9,18,16,13,13,0.8
O=C(N/N=C/c1ccc(F)cc1)c1sccc1OCc1ccc(F)cc1,0.7,-10,6,34*,28,1.1
Cc1ccc(C(=O)NC2CCS(=O)(=O)C2)cc1S(=O)(=O)N1CCCCC1 (configuration not stated),0.7,-13,-5,19,32,1.1
Cc1cc(OCc2nn[nH]n2)c2c(-c3ccccc3)cc(=O)oc2c1,0.3,40,11,5,71*,0.6
COc1ccc(C(=O)CSc2nnc(Cc3ccccc3)o2)cc1,1.4,2,-3,23,-41,1
C(=C\c1ccccc1)/CSc1nnc(-c2ccccn2)n1Cc1ccco1,0.6,18,2,45*,45,0.8
O=C(/C=C/N1CCOCC1)c1ccc(-c2ccccc2)cc1,0.1,21,-4,0,89*,0.8
O=C(C1CC1)N1CCc2cc(S(=O)(=O)NC3CCN(Cc4ccccc4)CC3)ccc21,1,9,3,1,2,0.9
CCN(CC)C(=O)Cn1cc(/C=C(\C#N)C(=O)N2CCN(c3ccccc3)CC2)c2ccccc21,0.4,71*,-3,1,56*,0.3
COc1cccc(CNC(=O)CCCNS(=O)(=O)c2cccs2)c1,0.7,32,-3,9,30,0.7
O=C1c2cccnc2C(Nc2ccc(S(=O)(=O)N3CCCCC3)cc2)N1Cc1ccccc1 (configuration not stated),0.7,13,-3,3,33,0.9
Cc1cccc(NC(=O)COC(=O)CNC(=O)C2CCCCC2)c1,0.8,25,1,-4,24,0.7
CCOc1ccc(N(C(C)C(=O)Nc2ccc(OC)cc2)S(C)(=O)=O)cc1 (configuration not stated),0.3,74*,-2,8,72*,0.3
COc1ccc(-c2noc(CN(C(=O)c3cccs3)C(C)C)n2)cc1,0.3,34,-20,6,68*,0.7

# Screens (PubChem BioAssay)
